What all share (test): DAPPL (digital affinity profiling via proximity ligation, sequencing); 10 mM Tris-HCl pH 7.5, 50 mM NaCl, 1 mM DTT, 4% glycerol, room temperature, 30 min; GST-TFs on glutathione beads, 16-mer random dsDNA library, 0.1% formaldehyde crosslink after washing; high values mean tight binding
One assay concerns the target T1, FLI1 (Homo sapiens, UniProt Q01543 1-452).
T1 sequence: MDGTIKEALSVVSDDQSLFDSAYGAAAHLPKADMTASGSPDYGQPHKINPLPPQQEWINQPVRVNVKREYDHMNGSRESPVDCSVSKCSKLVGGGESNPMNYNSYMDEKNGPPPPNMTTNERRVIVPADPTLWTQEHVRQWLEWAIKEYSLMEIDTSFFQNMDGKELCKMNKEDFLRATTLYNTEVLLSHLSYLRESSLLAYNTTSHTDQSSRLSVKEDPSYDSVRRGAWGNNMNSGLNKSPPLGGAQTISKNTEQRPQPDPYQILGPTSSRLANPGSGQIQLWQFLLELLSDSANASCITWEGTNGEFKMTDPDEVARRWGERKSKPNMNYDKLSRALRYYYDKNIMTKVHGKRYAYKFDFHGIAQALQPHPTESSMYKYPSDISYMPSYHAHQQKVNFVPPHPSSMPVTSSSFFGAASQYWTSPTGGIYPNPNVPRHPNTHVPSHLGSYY
The note with it: protein: recombinant; tags: N-terminal GST; dsDNA, one strand shown. In a few lines:
(§1)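 Binding signal is each hexamer's read frequency for a factor divided by its frequency in the tag-only sample. The factors were GST-fused human transcription factors from yeast, captured on glutathione beads, DNA-barcoded and pooled with that sample. Pools were incubated with 200 nmole of a random double-stranded 16-mer DNA library in Tris/NaCl/DTT/glycerol buffer at room temperature for 30 min, then washed, crosslinked with 0.1% formaldehyde, proximity-ligated with BsaI/T4 ligase (1 h, 37 °C), PCR-amplified and sequenced on an Illumina NextSeq500.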

The next assay deals with T2, ELK1 (Homo sapiens, UniProt P19419 1-428).
T2 sequence: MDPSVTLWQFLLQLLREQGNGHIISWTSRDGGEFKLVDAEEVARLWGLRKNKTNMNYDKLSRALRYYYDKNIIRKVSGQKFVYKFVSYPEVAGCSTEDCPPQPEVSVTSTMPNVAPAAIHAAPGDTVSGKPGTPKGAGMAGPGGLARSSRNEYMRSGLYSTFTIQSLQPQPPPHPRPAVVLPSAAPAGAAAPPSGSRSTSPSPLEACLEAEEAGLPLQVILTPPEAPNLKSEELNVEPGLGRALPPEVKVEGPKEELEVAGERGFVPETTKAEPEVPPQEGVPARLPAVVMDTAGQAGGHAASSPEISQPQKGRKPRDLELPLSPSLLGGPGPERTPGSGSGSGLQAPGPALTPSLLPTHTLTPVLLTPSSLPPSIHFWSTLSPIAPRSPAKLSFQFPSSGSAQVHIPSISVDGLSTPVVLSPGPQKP
The note with it: protein: recombinant; tags: N-terminal GST; dsDNA, one strand shown. In a few lines: as §1

The target of another assay is T3, GABPA (Homo sapiens, UniProt Q06546 1-454).
T3 sequence: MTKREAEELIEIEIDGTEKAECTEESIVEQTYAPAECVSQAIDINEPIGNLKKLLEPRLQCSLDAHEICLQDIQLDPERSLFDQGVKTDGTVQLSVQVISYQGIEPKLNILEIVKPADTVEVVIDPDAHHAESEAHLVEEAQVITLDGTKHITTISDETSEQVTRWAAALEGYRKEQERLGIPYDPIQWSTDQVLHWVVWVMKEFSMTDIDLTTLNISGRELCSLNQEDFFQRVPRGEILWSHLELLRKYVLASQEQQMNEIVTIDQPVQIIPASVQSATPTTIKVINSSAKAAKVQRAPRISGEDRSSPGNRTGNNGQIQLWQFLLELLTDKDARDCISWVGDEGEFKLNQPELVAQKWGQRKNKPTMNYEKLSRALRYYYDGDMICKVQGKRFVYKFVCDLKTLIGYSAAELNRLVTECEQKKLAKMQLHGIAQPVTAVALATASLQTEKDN
The note with it: protein: recombinant; tags: N-terminal GST; dsDNA, one strand shown. In a few lines:
as §1

Another assay deals with T4, ERG (Homo sapiens, UniProt P11308 1-479).
T4 sequence: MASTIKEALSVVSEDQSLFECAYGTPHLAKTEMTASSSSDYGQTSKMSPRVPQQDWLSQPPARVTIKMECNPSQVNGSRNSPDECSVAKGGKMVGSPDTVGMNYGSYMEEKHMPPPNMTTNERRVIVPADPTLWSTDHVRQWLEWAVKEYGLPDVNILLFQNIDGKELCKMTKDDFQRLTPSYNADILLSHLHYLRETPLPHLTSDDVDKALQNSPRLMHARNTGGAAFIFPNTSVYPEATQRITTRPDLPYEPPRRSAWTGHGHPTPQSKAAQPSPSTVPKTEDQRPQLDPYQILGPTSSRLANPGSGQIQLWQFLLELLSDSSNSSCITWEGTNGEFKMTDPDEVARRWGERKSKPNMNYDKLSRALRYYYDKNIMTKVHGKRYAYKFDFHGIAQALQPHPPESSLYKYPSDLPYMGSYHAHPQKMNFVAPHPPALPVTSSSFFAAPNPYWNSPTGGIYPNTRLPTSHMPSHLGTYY
The note with it: protein: recombinant; tags: N-terminal GST; dsDNA, one strand shown. In a few lines: as §1

A further assay deals with ELF1 (Homo sapiens, UniProt P32519 1-619). The note with it: protein: recombinant; tags: N-terminal GST; dsDNA, one strand shown. In a few lines: as §1
Another assay has as its target T5, EHF (Homo sapiens, UniProt Q9NZC4 1-300).
T5 sequence: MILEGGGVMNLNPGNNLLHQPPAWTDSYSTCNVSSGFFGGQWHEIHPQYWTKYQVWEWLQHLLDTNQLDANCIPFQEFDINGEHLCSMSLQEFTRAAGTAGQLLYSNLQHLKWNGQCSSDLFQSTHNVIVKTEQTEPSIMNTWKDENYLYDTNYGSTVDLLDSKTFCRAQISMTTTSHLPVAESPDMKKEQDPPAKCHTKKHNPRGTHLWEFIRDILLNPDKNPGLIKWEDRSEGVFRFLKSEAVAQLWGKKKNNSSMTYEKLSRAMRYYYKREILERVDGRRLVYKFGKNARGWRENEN
Particulars: protein: recombinant; tags: N-terminal GST; dsDNA, one strand shown. In a few lines: as §1

The next assay has as its target SPI1 (Homo sapiens, UniProt P17947 1-270). The note with it: protein: recombinant; tags: N-terminal GST; dsDNA, one strand shown. In a few lines: as §1
The target in the next assay is SPIB (Homo sapiens, UniProt Q01892 1-262). Particulars: protein: recombinant; tags: N-terminal GST; dsDNA, one strand shown. In a few lines: as §1
For a further assay, the target named is T6, ELK3 (Homo sapiens, UniProt P41970 1-407).
T6 sequence: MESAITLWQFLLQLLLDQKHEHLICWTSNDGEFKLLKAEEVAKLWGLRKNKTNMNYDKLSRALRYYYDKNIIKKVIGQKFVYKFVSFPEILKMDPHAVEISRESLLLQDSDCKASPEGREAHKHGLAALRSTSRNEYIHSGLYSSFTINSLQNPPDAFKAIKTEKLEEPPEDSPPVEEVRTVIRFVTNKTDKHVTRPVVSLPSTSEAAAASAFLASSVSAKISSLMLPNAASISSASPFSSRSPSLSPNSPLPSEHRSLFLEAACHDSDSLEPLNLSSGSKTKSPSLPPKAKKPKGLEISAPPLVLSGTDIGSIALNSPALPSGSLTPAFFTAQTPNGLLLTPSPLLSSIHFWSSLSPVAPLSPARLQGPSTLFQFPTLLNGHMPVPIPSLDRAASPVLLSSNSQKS
Particulars: protein: recombinant; tags: N-terminal GST; dsDNA, one strand shown. In a few lines: as §1

Another assay concerns the target T7, FEV (Homo sapiens, UniProt Q99581 1-238).
T7 sequence: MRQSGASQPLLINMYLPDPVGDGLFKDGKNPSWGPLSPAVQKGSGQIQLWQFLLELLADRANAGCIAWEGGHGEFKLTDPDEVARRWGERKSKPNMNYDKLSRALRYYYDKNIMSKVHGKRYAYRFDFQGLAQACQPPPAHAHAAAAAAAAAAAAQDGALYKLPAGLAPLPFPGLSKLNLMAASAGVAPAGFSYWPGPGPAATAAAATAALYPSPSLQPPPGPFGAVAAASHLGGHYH
The note with it: protein: recombinant; tags: N-terminal GST; dsDNA, one strand shown. In a few lines: as §1

Another assay has as its target ETV5 (Homo sapiens, UniProt P41161 1-510). The note with it: protein: recombinant; tags: N-terminal GST; dsDNA, one strand shown. In a few lines:
as §1

In another assay the target is HSF1 (Homo sapiens, UniProt Q00613 1-529). Particulars: protein: recombinant; tags: N-terminal GST; chain copies: 3; dsDNA, one strand shown. In a few lines: as §1
For the next assay, the target named is T8, SPIC (Homo sapiens, UniProt Q8N5J4 1-248).
T8 sequence: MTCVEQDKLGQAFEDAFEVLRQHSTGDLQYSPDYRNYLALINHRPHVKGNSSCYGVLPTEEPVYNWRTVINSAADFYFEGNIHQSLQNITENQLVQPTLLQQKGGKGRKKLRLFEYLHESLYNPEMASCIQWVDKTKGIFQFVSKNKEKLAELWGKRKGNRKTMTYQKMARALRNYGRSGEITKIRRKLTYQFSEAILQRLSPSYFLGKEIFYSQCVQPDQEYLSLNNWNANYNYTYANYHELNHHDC
The note with it: protein: recombinant; tags: N-terminal GST; dsDNA, one strand shown. In a few lines: as §1

The target of a further assay is ELF4 (Homo sapiens, UniProt Q99607 1-663). Particulars: protein: recombinant; tags: N-terminal GST; dsDNA, one strand shown. In a few lines:
as §1

The target of a further assay is T9, ELK4 (Homo sapiens, UniProt P28324-2 1-405).
T9 sequence: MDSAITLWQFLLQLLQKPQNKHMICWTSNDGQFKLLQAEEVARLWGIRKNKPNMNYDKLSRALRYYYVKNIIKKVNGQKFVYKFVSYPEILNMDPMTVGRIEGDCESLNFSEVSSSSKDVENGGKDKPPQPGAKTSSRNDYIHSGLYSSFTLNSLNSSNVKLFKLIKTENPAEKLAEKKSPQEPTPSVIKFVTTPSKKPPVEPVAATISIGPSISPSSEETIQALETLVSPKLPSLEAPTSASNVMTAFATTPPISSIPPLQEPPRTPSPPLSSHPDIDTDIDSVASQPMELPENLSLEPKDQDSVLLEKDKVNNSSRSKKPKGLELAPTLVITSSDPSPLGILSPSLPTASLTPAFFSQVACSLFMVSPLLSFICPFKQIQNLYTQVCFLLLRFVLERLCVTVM
The note with it: protein: recombinant; tags: N-terminal GST; dsDNA, one strand shown. In a few lines: as §1

The next assay deals with T10, ETV2 (Homo sapiens, UniProt O00321 1-342).
T10 sequence: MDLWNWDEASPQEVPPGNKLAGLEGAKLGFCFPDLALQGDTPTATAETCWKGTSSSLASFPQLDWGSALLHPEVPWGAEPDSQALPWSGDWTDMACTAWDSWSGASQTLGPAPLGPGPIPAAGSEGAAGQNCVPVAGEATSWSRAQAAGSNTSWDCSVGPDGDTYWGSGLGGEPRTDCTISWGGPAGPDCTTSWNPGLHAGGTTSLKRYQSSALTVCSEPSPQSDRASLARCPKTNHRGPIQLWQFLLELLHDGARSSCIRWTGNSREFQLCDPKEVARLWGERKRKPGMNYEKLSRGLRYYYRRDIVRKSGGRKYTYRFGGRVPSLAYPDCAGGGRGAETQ
Particulars: protein: recombinant; tags: N-terminal GST; dsDNA, one strand shown. In a few lines:
as §1

In another assay the target is T11, ELF3 (Homo sapiens, UniProt P78545 1-371).
T11 sequence: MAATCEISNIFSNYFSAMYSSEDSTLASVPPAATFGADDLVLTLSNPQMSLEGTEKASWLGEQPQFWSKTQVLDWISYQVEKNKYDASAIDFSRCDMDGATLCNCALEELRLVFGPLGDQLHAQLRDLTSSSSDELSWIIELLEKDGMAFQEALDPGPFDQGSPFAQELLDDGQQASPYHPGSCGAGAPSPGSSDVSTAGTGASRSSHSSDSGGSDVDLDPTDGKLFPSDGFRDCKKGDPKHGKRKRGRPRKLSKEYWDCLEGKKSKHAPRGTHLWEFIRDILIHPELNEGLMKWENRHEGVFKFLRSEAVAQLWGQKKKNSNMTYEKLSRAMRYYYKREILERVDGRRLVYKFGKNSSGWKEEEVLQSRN
The note with it: protein: recombinant; tags: N-terminal GST; dsDNA, one strand shown. In a few lines:
as §1

Another assay addresses CRX (Homo sapiens, UniProt O43186 1-299). Particulars: protein: recombinant; tags: N-terminal GST; dsDNA, one strand shown. In a few lines:
as §1

The target of a further assay is ETV1 (Homo sapiens, UniProt P50549 1-477). The note with it: protein: recombinant; tags: N-terminal GST; dsDNA, one strand shown. In a few lines:
as §1

Sequence of ETV5 (P41161 whole entry): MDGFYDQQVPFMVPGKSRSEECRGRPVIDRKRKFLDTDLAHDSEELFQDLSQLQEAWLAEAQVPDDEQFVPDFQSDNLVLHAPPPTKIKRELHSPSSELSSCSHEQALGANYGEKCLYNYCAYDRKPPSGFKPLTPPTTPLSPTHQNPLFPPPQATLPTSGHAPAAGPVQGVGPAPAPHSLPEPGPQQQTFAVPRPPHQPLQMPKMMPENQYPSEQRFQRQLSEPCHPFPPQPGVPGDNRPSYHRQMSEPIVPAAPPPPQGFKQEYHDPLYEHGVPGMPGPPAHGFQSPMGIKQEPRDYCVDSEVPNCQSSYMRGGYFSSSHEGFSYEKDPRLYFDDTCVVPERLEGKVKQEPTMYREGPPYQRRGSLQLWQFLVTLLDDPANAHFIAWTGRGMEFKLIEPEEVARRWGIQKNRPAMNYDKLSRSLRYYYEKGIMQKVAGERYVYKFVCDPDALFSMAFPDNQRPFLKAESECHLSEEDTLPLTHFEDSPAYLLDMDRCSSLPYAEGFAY
Sequence of ELF4 (Q99607 whole entry): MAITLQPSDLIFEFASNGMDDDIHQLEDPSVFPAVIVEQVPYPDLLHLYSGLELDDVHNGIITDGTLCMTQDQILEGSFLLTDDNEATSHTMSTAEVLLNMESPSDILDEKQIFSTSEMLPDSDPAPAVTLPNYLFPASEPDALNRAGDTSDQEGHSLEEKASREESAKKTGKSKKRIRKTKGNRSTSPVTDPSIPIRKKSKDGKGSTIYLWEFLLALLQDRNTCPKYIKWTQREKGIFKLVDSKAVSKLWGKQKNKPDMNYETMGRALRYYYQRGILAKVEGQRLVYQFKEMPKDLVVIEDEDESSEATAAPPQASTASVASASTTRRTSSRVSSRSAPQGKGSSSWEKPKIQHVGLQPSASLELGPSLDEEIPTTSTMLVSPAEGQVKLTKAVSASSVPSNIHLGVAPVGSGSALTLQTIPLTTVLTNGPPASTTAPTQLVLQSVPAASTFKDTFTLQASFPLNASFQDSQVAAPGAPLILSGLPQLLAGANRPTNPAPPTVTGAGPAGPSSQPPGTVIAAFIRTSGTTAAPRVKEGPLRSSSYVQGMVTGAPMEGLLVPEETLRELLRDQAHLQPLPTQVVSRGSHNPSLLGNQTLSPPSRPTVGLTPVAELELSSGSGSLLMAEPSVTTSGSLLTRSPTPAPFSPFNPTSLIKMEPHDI
Sequence of SPIB (Q01892 whole entry): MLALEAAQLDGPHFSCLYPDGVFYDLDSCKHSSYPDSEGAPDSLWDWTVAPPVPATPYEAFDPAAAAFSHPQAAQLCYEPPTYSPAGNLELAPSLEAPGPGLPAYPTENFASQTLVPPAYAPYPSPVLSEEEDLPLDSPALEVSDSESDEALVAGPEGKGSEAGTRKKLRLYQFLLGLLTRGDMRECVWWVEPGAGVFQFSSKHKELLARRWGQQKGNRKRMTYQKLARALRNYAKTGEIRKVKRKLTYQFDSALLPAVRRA
Sequence of ELF1 (P32519 whole entry): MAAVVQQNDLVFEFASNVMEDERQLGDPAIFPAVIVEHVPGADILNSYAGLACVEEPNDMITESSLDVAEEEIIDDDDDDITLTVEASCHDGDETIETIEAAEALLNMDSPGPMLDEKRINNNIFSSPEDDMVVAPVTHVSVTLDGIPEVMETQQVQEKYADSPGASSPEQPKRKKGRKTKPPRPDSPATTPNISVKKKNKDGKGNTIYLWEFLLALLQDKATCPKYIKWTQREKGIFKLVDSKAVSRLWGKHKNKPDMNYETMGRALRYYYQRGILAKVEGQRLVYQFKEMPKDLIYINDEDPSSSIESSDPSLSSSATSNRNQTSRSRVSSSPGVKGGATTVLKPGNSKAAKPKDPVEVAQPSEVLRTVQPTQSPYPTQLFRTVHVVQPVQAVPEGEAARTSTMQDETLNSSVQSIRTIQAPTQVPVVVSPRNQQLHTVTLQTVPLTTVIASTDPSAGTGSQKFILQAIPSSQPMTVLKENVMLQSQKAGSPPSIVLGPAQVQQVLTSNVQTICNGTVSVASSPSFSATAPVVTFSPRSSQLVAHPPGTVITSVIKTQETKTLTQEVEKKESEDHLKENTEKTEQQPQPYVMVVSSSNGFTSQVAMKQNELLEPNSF
Sequence of ETV1 (P50549 whole entry): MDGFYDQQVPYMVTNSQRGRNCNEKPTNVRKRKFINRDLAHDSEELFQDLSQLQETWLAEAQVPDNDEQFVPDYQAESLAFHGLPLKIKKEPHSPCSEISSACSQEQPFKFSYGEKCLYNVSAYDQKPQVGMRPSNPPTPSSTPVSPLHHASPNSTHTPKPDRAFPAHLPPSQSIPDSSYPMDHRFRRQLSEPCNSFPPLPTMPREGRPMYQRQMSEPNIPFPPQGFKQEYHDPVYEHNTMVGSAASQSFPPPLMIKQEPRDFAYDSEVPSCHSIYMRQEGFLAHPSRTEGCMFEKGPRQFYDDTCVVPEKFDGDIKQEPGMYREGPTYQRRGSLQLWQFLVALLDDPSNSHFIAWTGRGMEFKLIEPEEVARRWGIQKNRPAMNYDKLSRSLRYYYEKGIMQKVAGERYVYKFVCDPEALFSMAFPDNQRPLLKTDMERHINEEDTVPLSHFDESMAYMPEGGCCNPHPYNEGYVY
Sequence of CRX (O43186 whole entry): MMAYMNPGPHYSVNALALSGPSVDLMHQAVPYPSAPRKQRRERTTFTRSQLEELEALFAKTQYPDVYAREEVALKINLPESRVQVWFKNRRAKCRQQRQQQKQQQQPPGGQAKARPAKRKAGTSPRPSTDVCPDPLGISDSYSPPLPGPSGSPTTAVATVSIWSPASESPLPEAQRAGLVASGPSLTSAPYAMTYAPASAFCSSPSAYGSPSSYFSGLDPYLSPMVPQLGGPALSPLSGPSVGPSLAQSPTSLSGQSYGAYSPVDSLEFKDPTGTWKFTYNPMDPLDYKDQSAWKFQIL
Sequence of HSF1 (Q00613 whole entry): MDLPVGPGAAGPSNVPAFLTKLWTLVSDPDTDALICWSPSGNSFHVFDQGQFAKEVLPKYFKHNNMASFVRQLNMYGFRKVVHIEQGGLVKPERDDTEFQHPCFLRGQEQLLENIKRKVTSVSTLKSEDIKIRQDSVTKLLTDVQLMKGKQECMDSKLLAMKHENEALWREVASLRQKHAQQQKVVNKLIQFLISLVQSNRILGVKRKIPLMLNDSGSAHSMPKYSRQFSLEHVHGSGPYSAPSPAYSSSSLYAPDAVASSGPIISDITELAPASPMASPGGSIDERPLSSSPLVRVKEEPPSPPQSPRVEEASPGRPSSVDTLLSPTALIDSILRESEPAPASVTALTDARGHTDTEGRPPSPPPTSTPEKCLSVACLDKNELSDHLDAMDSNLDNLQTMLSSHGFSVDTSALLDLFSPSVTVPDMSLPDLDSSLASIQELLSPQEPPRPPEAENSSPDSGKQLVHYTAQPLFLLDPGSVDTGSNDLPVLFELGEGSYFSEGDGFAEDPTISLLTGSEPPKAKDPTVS

Take TGGTAT: the binding signal in the assay with FLI1 was 1.41 fold enrichment (6-mer frequency, TF over GST control); with ELK1 it was 1.45 fold enrichment (6-mer frequency, TF over GST control); with GABPA, 1.29 fold enrichment (6-mer frequency, TF over GST control); with ERG, 1.31 fold enrichment (6-mer frequency, TF over GST control); in the assay with ELF1, 1.39 fold enrichment (6-mer frequency, TF over GST control); with EHF it was 1.32 fold enrichment (6-mer frequency, TF over GST control). Further, the binding signal was 1.39 fold enrichment (6-mer frequency, TF over GST control) with SPI1; 1.37 fold enrichment (6-mer frequency, TF over GST control) with SPIB; 1.24 fold enrichment (6-mer frequency, TF over GST control) with ELK3; 1.26 fold enrichment (6-mer frequency, TF over GST control) with FEV; 1.37 fold enrichment (6-mer frequency, TF over GST control) with ETV5; 1.35 fold enrichment (6-mer frequency, TF over GST control) with HSF1. Also, the binding signal in the assay with SPIC was 1.39 fold enrichment (6-mer frequency, TF over GST control); in the assay with ELF4, 1.42 fold enrichment (6-mer frequency, TF over GST control); in the assay with ELK4, 1.47 fold enrichment (6-mer frequency, TF over GST control); with ETV2, 1.33 fold enrichment (6-mer frequency, TF over GST control); with ELF3, 1.45 fold enrichment (6-mer frequency, TF over GST control); in the assay with CRX it was 1.39 fold enrichment (6-mer frequency, TF over GST control). The binding signal in the assay with ETV1 is 1.37 fold enrichment (6-mer frequency, TF over GST control).
